Experimental findings from PubChem BioAssay (Tox21) are described below.

The structures appear in SMILES notation. Results filed as inconclusive are left out. Where a call stands in place of a potency, no number is given. Active and inactive are the calls of the source. The call rests on the fitted dose curve; in most records, active means well fitted cell-killing curve with a large enough effect in the repeat runs; inconclusive means weak or mixed curves, or effect the other way; inactive means flat fitted curve, though single readings scatter.
Further: nearly all actives have a fitted effect of over 45% in size.
Potency means the concentration at half of the fitted maximal effect.

The nature of the first test: qHTS assay to identify small molecule agonists of the constitutive androstane receptor (CAR) signaling pathway - cell viability counter screen (AID 1224836). The note with it: HepG2-CYP2B6-hCAR viability, CellTiter-Fluor, 23 h, PK11195 added to every well; series mostly up to 92.4 µM. In a few lines: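 Counter screen multiplexed with the CAR reporter readout: HepG2 cells co-transfected with hCAR and the CYP2B6-2.2kb construct receive a 15-concentration compound series and 0.75 uM PK11195 (final), then CellTiter-Fluor fluorescence is read after 23 h.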
For `CCCCCCCCc1ccc(O)cc1`, the Potency was 69 µM (active).

Consider `CC(C)(C)C(O)/C(=C\c1ccc(Cl)cc1Cl)n1cncn1` (stereo not given), for which the Potency is 74 µM (active).

As for `CC(=O)[O-].[Tl+]`, the Potency entry is “inactive”.

As for `CC(=O)O[C@H]1CC[C@@]2(C)C(=CC[C@@H]3[C@@H]2CC[C@]2(C)C(=O)CC[C@@H]32)C1`, the Potency entry was “inactive”.

Consider `O=C(CCl)C(Cl)Cl`, for which the Potency is 21.9 µM (active).

In the case of `CC(C)(C)c1cc([N+](=O)[O-])cc(C(C)(C)C)c1O`, the Potency was 19.3 µM (active).

`CCC(C)c1cc([N+](=O)[O-])cc([N+](=O)[O-])c1OC(=O)C=C(C)C` (stereo not given): the Potency is 61.1 µM (active).

As for `ClC1=C(Cl)[C@]2(Cl)[C@@H]3[C@@H]4C[C@@H]([C@H]5O[C@@H]45)[C@@H]3[C@@]1(Cl)C2(Cl)Cl`, the Potency result is “inactive”.

For `N#Cc1ccc(O)cc1`, the Potency result was “inactive”.

Regarding `CC(C)OC(=S)S`, the Potency entry was “inactive”.

On to `CC(C)Oc1cccc(NC(=O)c2ccccc2C(F)(F)F)c1`, for which the Potency entry was “inactive”.

`C[C@@H]1O[C@@H](O[C@@H]2C=C3CC[C@@H]4[C@H](CC[C@]5(C)[C@@H](c6ccc(=O)oc6)CC[C@]45O)[C@@]3(C)CC2)[C@H](O)[C@H](O)[C@H]1O`: the Potency was 0.119 µM (active).

On to `Fc1ccc(Oc2ccnc3cc(Cl)cc(Cl)c23)cc1`, for which the Potency result is “inactive”.

As for `CCN(CC)c1c([N+](=O)[O-])cc(C(F)(F)F)c(N)c1[N+](=O)[O-]`, the Potency result was “inactive”.

Consider `CNC(C)Cc1ccc2c(c1)OCO2` (stereo not given), for which the Potency result is “inactive”.

As to `CC[C@H]1C[C@@H]2C[C@H]3c4[nH]c5ccc(OC)cc5c4CCN(C2)[C@@H]13`, the Potency result was “inactive”.

`S=C=Nc1cccc2ccccc12`: the Potency was 67.9 µM (active).

On to `COc1cccc(C(=O)CCN[C@@H](C)[C@H](O)c2ccccc2)c1`, for which the Potency result was “inactive”.

`c1ccc2c(c1)OCC(C1=NCCN1)O2` (stereo not given): the Potency was 23.7 µM (active).

On to `c1cc[c]([Sb]([c]2ccccc2)[c]2ccccc2)cc1`, for which the Potency result is “inactive”.

Regarding `CC(C)(O)c1cnn2c(-c3ccc(F)c(-c4c(F)cccc4C#N)c3)cnc2n1`, the Potency entry is “inactive”.

Consider `COc1ccc(N)cc1N`, for which the Potency was 63.1 µM (active).

Turning to `CC(C)CCCCCCCOP(=O)(Oc1ccccc1)Oc1ccccc1`, the Potency result is “inactive”.

The next test in a line: qHTS assay to identify small molecule antagonists of the constitutive androstane receptor (CAR) signaling pathway - cell viability counter screen (AID 1224837). The note with it: HepG2-CYP2B6-hCAR viability, CellTiter-Fluor, 23 h, co-treated with 50 nM CITCO; series mostly up to 92.4 µM. The gist of the method:
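Counter screen run in HepG2-CYP2B6-hCAR cells: 4 hr settle, compound titration (15 concentrations) with 50 nM CITCO, 23 hr at 37 C/5% CO2, CellTiter-Fluor fluorescence.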
On the technique in general: qHTS replaces the single test concentration by a dilution series.
Consider `CC(=O)[O-].[Tl+]`, for which the Potency entry was “inactive”.

For `CC(=O)O[C@H]1CC[C@@]2(C)C(=CC[C@@H]3[C@@H]2CC[C@]2(C)C(=O)CC[C@@H]32)C1`, the Potency entry was “inactive”.

On to `Nc1ccc(Sc2ccc(N)cc2)cc1`, for which the Potency entry is “inactive”.

`O=CC(Br)(Br)Br`: the Potency was 27.2 µM (active).

For the compound `CC(C)(C)c1cc([N+](=O)[O-])cc(C(C)(C)C)c1O`, the Potency is 21.7 µM (active).

Regarding `CCC(C)c1cc([N+](=O)[O-])cc([N+](=O)[O-])c1OC(=O)C=C(C)C` (stereo not given), the Potency is 61.1 µM (active).

As for `ClC1=C(Cl)[C@]2(Cl)[C@@H]3[C@@H]4C[C@@H]([C@H]5O[C@@H]45)[C@@H]3[C@@]1(Cl)C2(Cl)Cl`, the Potency entry was “inactive”.

`CC(C)N1C(=O)N(c2ccccc2)CSC1=NC(C)(C)C`: the Potency result was “inactive”.

For the compound `N#Cc1ccc(O)cc1`, the Potency entry was “inactive”.

For the compound `CCCCOCN(C(=O)CCl)c1c(CC)cccc1CC`, the Potency result was “inactive”.

Turning to `CC(C)Oc1cccc(NC(=O)c2ccccc2C(F)(F)F)c1`, the Potency entry is “inactive”.

With `Clc1ccc(CO/N=C(\Cn2ccnc2)c2ccc(Cl)cc2Cl)c(Cl)c1`, the Potency result was “inactive”.

Regarding `N#Cc1c(-c2ccc(Cl)cc2)[nH]c(C(F)(F)F)c1Br`, the Potency is 1.22 µM (active).

For `CCCCCCCCCCCCCCC(Br)C(=O)O` (stereo not given), the Potency entry was “inactive”.

As to `Fc1ccc(Oc2ccnc3cc(Cl)cc(Cl)c23)cc1`, the Potency result is “inactive”.

With `CCN(CC)c1c([N+](=O)[O-])cc(C(F)(F)F)c(N)c1[N+](=O)[O-]`, the Potency result was “inactive”.

With `CN(C)CCc1c[nH]c2ccc(O)cc12`, the Potency entry was “inactive”.

`c1ccc2c(c1)OCC(C1=NCCN1)O2` (stereo not given): the Potency is 29.8 µM (active).

For `c1cc[c]([Sb]([c]2ccccc2)[c]2ccccc2)cc1`, the Potency result is “inactive”.

As for `CC(C)(O)c1cnn2c(-c3ccc(F)c(-c4c(F)cccc4C#N)c3)cnc2n1`, the Potency result was “inactive”.

Take `COc1ccc(N)cc1N`: the Potency is 70.8 µM (active).

In the case of `CC(C)CCCCCCCOP(=O)(Oc1ccccc1)Oc1ccccc1`, the Potency result was “inactive”.
